In publication PMC11006913:

The sequences below were run against ALX1 (Homo sapiens, UniProt Q15699 118-204, L144V) (assay: PBM; 200 nM protein, PBS). Details: dsDNA, one strand shown.
Sequence of ALX1 (Homo sapiens, UniProt Q15699 118-204, L144V) (Q15699 118-204 L144V): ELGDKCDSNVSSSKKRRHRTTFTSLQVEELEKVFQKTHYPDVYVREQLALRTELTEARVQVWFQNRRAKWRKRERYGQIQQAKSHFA

Sequence | binding signal
ATGTGTAA | 8.64 upbm affinity estimate (log intensity, higher = more binding, comparable within an allelic series)
AAAAATGT | 8.02 upbm affinity estimate (log intensity, higher = more binding, comparable within an allelic series)
AGTTAGCC | 7.87 upbm affinity estimate (log intensity, higher = more binding, comparable within an allelic series)
CCGACGCG | 6.16 upbm affinity estimate (log intensity, higher = more binding, comparable within an allelic series)
CCAGCGGC | 6.38 upbm affinity estimate (log intensity, higher = more binding, comparable within an allelic series)
TCTGTTAA | 8.7 upbm affinity estimate (log intensity, higher = more binding, comparable within an allelic series)
AATATTTA | 9.37 upbm affinity estimate (log intensity, higher = more binding, comparable within an allelic series)
CGGACGGA | 6.3 upbm affinity estimate (log intensity, higher = more binding, comparable within an allelic series)
AGATCATC | 7.78 upbm affinity estimate (log intensity, higher = more binding, comparable within an allelic series)
ATTTGTAA | 9.13 upbm affinity estimate (log intensity, higher = more binding, comparable within an allelic series)
CCTACGCC | 6.43 upbm affinity estimate (log intensity, higher = more binding, comparable within an allelic series)
ACCCGCGT | 6.47 upbm affinity estimate (log intensity, higher = more binding, comparable within an allelic series)
GCACCAGC | 6.41 upbm affinity estimate (log intensity, higher = more binding, comparable within an allelic series)
AATGAACC | 8.42 upbm affinity estimate (log intensity, higher = more binding, comparable within an allelic series)
TAGGATAA | 8.45 upbm affinity estimate (log intensity, higher = more binding, comparable within an allelic series)
GTCCAGAC | 6.53 upbm affinity estimate (log intensity, higher = more binding, comparable within an allelic series)
CCGAGAGC | 6.61 upbm affinity estimate (log intensity, higher = more binding, comparable within an allelic series)
CTCCTAGC | 6.62 upbm affinity estimate (log intensity, higher = more binding, comparable within an allelic series)
CCGTATTA | 8.94 upbm affinity estimate (log intensity, higher = more binding, comparable within an allelic series)
AGTTACTG | 8.01 upbm affinity estimate (log intensity, higher = more binding, comparable within an allelic series)

Sequence | binding signal
CGGCCGAG | 6.33 upbm affinity estimate (log intensity, higher = more binding, comparable within an allelic series)
AGAAGGGC | 6.58 upbm affinity estimate (log intensity, higher = more binding, comparable within an allelic series)
CAAATTTG | 9.35 upbm affinity estimate (log intensity, higher = more binding, comparable within an allelic series)
CGGGTTCC | 6.36 upbm affinity estimate (log intensity, higher = more binding, comparable within an allelic series)
CACCTTCG | 6.61 upbm affinity estimate (log intensity, higher = more binding, comparable within an allelic series)
CCTTTAAC | 8.41 upbm affinity estimate (log intensity, higher = more binding, comparable within an allelic series)
GGAGAAAC | 6.41 upbm affinity estimate (log intensity, higher = more binding, comparable within an allelic series)
CAACGGAG | 6.43 upbm affinity estimate (log intensity, higher = more binding, comparable within an allelic series)
AAATGATG | 8.1 upbm affinity estimate (log intensity, higher = more binding, comparable within an allelic series)
AAATGGGA | 8.33 upbm affinity estimate (log intensity, higher = more binding, comparable within an allelic series)
ATATTGTC | 8.09 upbm affinity estimate (log intensity, higher = more binding, comparable within an allelic series)
AGGCAAAT | 8.05 upbm affinity estimate (log intensity, higher = more binding, comparable within an allelic series)
GACTCGAC | 6.55 upbm affinity estimate (log intensity, higher = more binding, comparable within an allelic series)
CATTAAAG | 9.86 upbm affinity estimate (log intensity, higher = more binding, comparable within an allelic series)
CGTATAAG | 8.14 upbm affinity estimate (log intensity, higher = more binding, comparable within an allelic series)
CTCCTGGA | 6.55 upbm affinity estimate (log intensity, higher = more binding, comparable within an allelic series)
AGCCTTCG | 6.33 upbm affinity estimate (log intensity, higher = more binding, comparable within an allelic series)
CGACTGCC | 6.48 upbm affinity estimate (log intensity, higher = more binding, comparable within an allelic series)
CTGAATTC | 7.73 upbm affinity estimate (log intensity, higher = more binding, comparable within an allelic series)

What follows are sequences tested against ALX1 (Homo sapiens, UniProt Q15699 118-204, L144R) (assay: PBM; 200 nM protein, PBS). Details: dsDNA, one strand shown.
Sequence of ALX1 (Homo sapiens, UniProt Q15699 118-204, L144R) (Q15699 118-204 L144R): as the sequence (Q15699 118-204 L144V) above, with V27R counted along it

Sequence | binding signal
ATGTGTAA | 8.5 upbm affinity estimate (log intensity, higher = more binding, comparable within an allelic series)
AAAAATGT | 8.01 upbm affinity estimate (log intensity, higher = more binding, comparable within an allelic series)
AGTTAGCC | 7.7 upbm affinity estimate (log intensity, higher = more binding, comparable within an allelic series)
CCGACGCG | 6.27 upbm affinity estimate (log intensity, higher = more binding, comparable within an allelic series)
CCAGCGGC | 6.67 upbm affinity estimate (log intensity, higher = more binding, comparable within an allelic series)
TCTGTTAA | 8.61 upbm affinity estimate (log intensity, higher = more binding, comparable within an allelic series)
AATATTTA | 9.47 upbm affinity estimate (log intensity, higher = more binding, comparable within an allelic series)
CGGACGGA | 6.37 upbm affinity estimate (log intensity, higher = more binding, comparable within an allelic series)
AGATCATC | 7.76 upbm affinity estimate (log intensity, higher = more binding, comparable within an allelic series)
ATTTGTAA | 8.97 upbm affinity estimate (log intensity, higher = more binding, comparable within an allelic series)
CCTACGCC | 6.36 upbm affinity estimate (log intensity, higher = more binding, comparable within an allelic series)
ACCCGCGT | 6.51 upbm affinity estimate (log intensity, higher = more binding, comparable within an allelic series)
GCACCAGC | 6.46 upbm affinity estimate (log intensity, higher = more binding, comparable within an allelic series)
AATGAACC | 8.46 upbm affinity estimate (log intensity, higher = more binding, comparable within an allelic series)
TAGGATAA | 8.36 upbm affinity estimate (log intensity, higher = more binding, comparable within an allelic series)
GTCCAGAC | 6.49 upbm affinity estimate (log intensity, higher = more binding, comparable within an allelic series)
CCGAGAGC | 6.63 upbm affinity estimate (log intensity, higher = more binding, comparable within an allelic series)
CTCCTAGC | 6.57 upbm affinity estimate (log intensity, higher = more binding, comparable within an allelic series)
CCGTATTA | 8.73 upbm affinity estimate (log intensity, higher = more binding, comparable within an allelic series)
AGTTACTG | 7.88 upbm affinity estimate (log intensity, higher = more binding, comparable within an allelic series)

Sequence | binding signal
CGGCCGAG | 6.51 upbm affinity estimate (log intensity, higher = more binding, comparable within an allelic series)
AGAAGGGC | 6.68 upbm affinity estimate (log intensity, higher = more binding, comparable within an allelic series)
CAAATTTG | 9 upbm affinity estimate (log intensity, higher = more binding, comparable within an allelic series)
CGGGTTCC | 6.23 upbm affinity estimate (log intensity, higher = more binding, comparable within an allelic series)
CACCTTCG | 6.38 upbm affinity estimate (log intensity, higher = more binding, comparable within an allelic series)
CCTTTAAC | 8.36 upbm affinity estimate (log intensity, higher = more binding, comparable within an allelic series)
GGAGAAAC | 6.7 upbm affinity estimate (log intensity, higher = more binding, comparable within an allelic series)
CAACGGAG | 6.49 upbm affinity estimate (log intensity, higher = more binding, comparable within an allelic series)
AAATGATG | 8.04 upbm affinity estimate (log intensity, higher = more binding, comparable within an allelic series)
AAATGGGA | 8.01 upbm affinity estimate (log intensity, higher = more binding, comparable within an allelic series)
ATATTGTC | 8.02 upbm affinity estimate (log intensity, higher = more binding, comparable within an allelic series)
AGGCAAAT | 7.93 upbm affinity estimate (log intensity, higher = more binding, comparable within an allelic series)
GACTCGAC | 6.63 upbm affinity estimate (log intensity, higher = more binding, comparable within an allelic series)
CATTAAAG | 9.67 upbm affinity estimate (log intensity, higher = more binding, comparable within an allelic series)
CGTATAAG | 8.05 upbm affinity estimate (log intensity, higher = more binding, comparable within an allelic series)
CTCCTGGA | 6.53 upbm affinity estimate (log intensity, higher = more binding, comparable within an allelic series)
AGCCTTCG | 6.46 upbm affinity estimate (log intensity, higher = more binding, comparable within an allelic series)
CGACTGCC | 6.43 upbm affinity estimate (log intensity, higher = more binding, comparable within an allelic series)
CTGAATTC | 7.6 upbm affinity estimate (log intensity, higher = more binding, comparable within an allelic series)

Each sequence was assayed against ALX1 (Homo sapiens, UniProt Q15699 118-204) (assay: PBM; 200 nM protein, PBS). Details: dsDNA, one strand shown.
Sequence of ALX1 (Homo sapiens, UniProt Q15699 118-204) (Q15699 118-204): as the sequence (Q15699 118-204 L144V) above, with V27L counted along it

Sequence | binding signal
ATGTGTAA | 8.88 upbm affinity estimate (log intensity, higher = more binding, comparable within an allelic series)
AAAAATGT | 8.15 upbm affinity estimate (log intensity, higher = more binding, comparable within an allelic series)
AGTTAGCC | 8.29 upbm affinity estimate (log intensity, higher = more binding, comparable within an allelic series)
CCGACGCG | 6.71 upbm affinity estimate (log intensity, higher = more binding, comparable within an allelic series)
CCAGCGGC | 6.48 upbm affinity estimate (log intensity, higher = more binding, comparable within an allelic series)
TCTGTTAA | 9.01 upbm affinity estimate (log intensity, higher = more binding, comparable within an allelic series)
AATATTTA | 9.54 upbm affinity estimate (log intensity, higher = more binding, comparable within an allelic series)
CGGACGGA | 6.28 upbm affinity estimate (log intensity, higher = more binding, comparable within an allelic series)
AGATCATC | 7.9 upbm affinity estimate (log intensity, higher = more binding, comparable within an allelic series)
ATTTGTAA | 9.47 upbm affinity estimate (log intensity, higher = more binding, comparable within an allelic series)
CCTACGCC | 6.5 upbm affinity estimate (log intensity, higher = more binding, comparable within an allelic series)
ACCCGCGT | 6.45 upbm affinity estimate (log intensity, higher = more binding, comparable within an allelic series)
GCACCAGC | 6.19 upbm affinity estimate (log intensity, higher = more binding, comparable within an allelic series)
AATGAACC | 8.7 upbm affinity estimate (log intensity, higher = more binding, comparable within an allelic series)
TAGGATAA | 8.67 upbm affinity estimate (log intensity, higher = more binding, comparable within an allelic series)
GTCCAGAC | 6.42 upbm affinity estimate (log intensity, higher = more binding, comparable within an allelic series)
CCGAGAGC | 6.63 upbm affinity estimate (log intensity, higher = more binding, comparable within an allelic series)
CTCCTAGC | 6.52 upbm affinity estimate (log intensity, higher = more binding, comparable within an allelic series)
CCGTATTA | 9.27 upbm affinity estimate (log intensity, higher = more binding, comparable within an allelic series)
AGTTACTG | 8.32 upbm affinity estimate (log intensity, higher = more binding, comparable within an allelic series)

Sequence | binding signal
CGGCCGAG | 6.15 upbm affinity estimate (log intensity, higher = more binding, comparable within an allelic series)
AGAAGGGC | 6.45 upbm affinity estimate (log intensity, higher = more binding, comparable within an allelic series)
CAAATTTG | 9.69 upbm affinity estimate (log intensity, higher = more binding, comparable within an allelic series)
CGGGTTCC | 6.28 upbm affinity estimate (log intensity, higher = more binding, comparable within an allelic series)
CACCTTCG | 6.33 upbm affinity estimate (log intensity, higher = more binding, comparable within an allelic series)
CCTTTAAC | 8.65 upbm affinity estimate (log intensity, higher = more binding, comparable within an allelic series)
GGAGAAAC | 6.58 upbm affinity estimate (log intensity, higher = more binding, comparable within an allelic series)
CAACGGAG | 6.47 upbm affinity estimate (log intensity, higher = more binding, comparable within an allelic series)
AAATGATG | 8.35 upbm affinity estimate (log intensity, higher = more binding, comparable within an allelic series)
AAATGGGA | 8.46 upbm affinity estimate (log intensity, higher = more binding, comparable within an allelic series)
ATATTGTC | 8 upbm affinity estimate (log intensity, higher = more binding, comparable within an allelic series)
AGGCAAAT | 8.18 upbm affinity estimate (log intensity, higher = more binding, comparable within an allelic series)
GACTCGAC | 6.64 upbm affinity estimate (log intensity, higher = more binding, comparable within an allelic series)
CATTAAAG | 10.1 upbm affinity estimate (log intensity, higher = more binding, comparable within an allelic series)
CGTATAAG | 8.12 upbm affinity estimate (log intensity, higher = more binding, comparable within an allelic series)
CTCCTGGA | 6.48 upbm affinity estimate (log intensity, higher = more binding, comparable within an allelic series)
AGCCTTCG | 6.29 upbm affinity estimate (log intensity, higher = more binding, comparable within an allelic series)
CGACTGCC | 6.37 upbm affinity estimate (log intensity, higher = more binding, comparable within an allelic series)
CTGAATTC | 7.82 upbm affinity estimate (log intensity, higher = more binding, comparable within an allelic series)
